Measured values reported in the supplement of paper PMC9948646.

Test system: gramicidin D channels in DC22:1PC lipid vesicles (bilayer-modifying potency)
Experiment: initial Tl+ fluorescence quench rate relative to no-drug control (NormRate, gramicidin monomer-dimer shift) (ratio (fold of control)); higher = stronger bilayer-modifying effect (equilibrium shifted toward conducting dimers), active = 1.5 or more
Conditions: 10 µM; lipid concentration 50 µM; temperature: 25 °C
Protocol: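 Stopped-flow fluorescence quench assay: ANTS-loaded DC22:1PC large unilamellar vesicles doped with gramicidin D (1:2000), 50 µM lipid, equilibrated 10 min with 10 µM drug (0.1% DMSO), mixed with Tl+ quench buffer at 25°C. Initial quench rate (Tl+ influx) was fitted with a modified stretched exponential and normalised to the no-drug control rate (NormRate); duplicates from two independent LUV preparations (triplicates for 7 drugs).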

Structure (SMILES) | initial Tl+ fluorescence quench rate
Cc1nn(Cc2ccccc2)c(Cl)c1C(=O)NC1CCCCCC1 | 1.1 (inactive)
C[C@@H]1CO[C@](Cn2cncn2)(c2ccc(Oc3ccc(Cl)cc3)cc2Cl)O1 | 2.49 (active)
Cc1cccc(C(=O)Nc2ccnc(N(C)C3CCN(CC(C)C)CC3)c2)c1 | 1.12 (inactive)
CO[C@@H]1CN(c2ccc(C#C[C@@]3(O)CN4CCC3CC4)c(Cc3ccccc3)n2)C[C@H]1O | 1.06 (inactive)
Cc1nn(C)c(C)c1NS(=O)(=O)c1c(Cl)cc(-c2ccnc(N3CCNCC3)c2)cc1Cl | 1.38 (inactive)
O=C1O[C@@H](COc2ccon2)CN1c1cc(F)c(C2=CCN(Cc3ccccc3)CC2)c(F)c1 | 1.31 (inactive)
CO/C=C(/C(=O)OC)c1ccccc1Oc1cc(Oc2ccccc2C#N)ncn1 | 1.05 (inactive)
Nc1c2c(nc3sc4c(c13)CCCC4)CCCC2 | 1.07 (inactive)
CC1(C)OB(O)c2ccc(C3=NO[C@@](c4cc(Cl)c(F)c(Cl)c4)(C(F)(F)F)C3)cc21 | 4.11 (active)
O=C1O[C@@H](CO)CN1c1cc(F)c(C2=CCN(Cc3ccccc3)CC2)c(F)c1 | 1.13 (inactive)
CCc1nn(C)c(C(=O)NCc2ccc(Oc3ccc(C)cc3)cc2)c1Cl | 2.89 (active)
Cc1cc(C2=NO[C@@](c3cc(Cl)c(F)c(Cl)c3)(C(F)(F)F)C2)ccc1C(=O)NCc1ccc2c(c1)C(C)(C)OB2O | 4.21 (active)
CC(C)(C)[C@@H](O)[C@H](Oc1ccc(-c2ccccc2)cc1)n1cncn1 | 2.39 (active)
CO/N=C(\C(=O)OC)c1ccccc1CO/N=C(\C)c1cccc(C(F)(F)F)c1 | 1.36 (inactive)
